The list is not random: actives were taken first. Their share in the collection is about 1.1%.
MazF activator: activators of E. coli MazEF toxin-antitoxin RNase. P0AE70. FAM/BHQ RNA-DNA oligo cleavage fluorescence, 5 h. activation, % at 20 µM. actives 0.32% (n = 350,000). AID 504720; in the data active = activation above about 50%
Target sequence (P0AE70 whole entry, looked up): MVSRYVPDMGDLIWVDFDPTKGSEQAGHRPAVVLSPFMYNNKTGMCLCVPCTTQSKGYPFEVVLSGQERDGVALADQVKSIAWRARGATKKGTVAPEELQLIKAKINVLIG
PfHsp40 yeast: restores yeast growth despite PfHsp40 toxicity | S. cerevisiae expressing PfHsp40, growth rescue, ATP luminescence | growth rescue, % at 12.5 µM | actives 0.68% (n = 340,000) | AID 504582; in the data active = growth rescue above about 28%, passing the limit was not always enough;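 also: yeast W303a lacking pdr1 and pdr3 grown in galactose medium; growth measured after three days at 30 °C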
BioA inh-1: blocks M. tuberculosis BioA enzyme activity | actives 0.096% (n = 360,000) | purified M. tuberculosis BioA enzyme, plate reader | inhibition, % at 9.99 µM; in the data active = inhibition above about 40%
Y pestis TopoI: blocks Yersinia pestis topoisomerase I activity | Y. pestis Topo-I cleavage product accumulation, plate reader | activity, % at 10 µM | actives 0.064% (n = 360,000) | AID 504884; in the data active = activity above about 50%, passing the limit was not always enough
BJeLR viability: BJeLR cell viability loss | BJeLR (HRASV12) viability, CellTiter-Glo ATP luminescence, 48 h | inhibition, % (test concentration not listed) | actives 0.17% (n = 300,000); in the data active = inhibition above about 50%
SARS 3CLpro inh-1: SARS-CoV 3CLpro protease inhibition | P0C6X7 | recombinant SARS-CoV 3CLpro, quenched FRET peptide cleavage | inhibition, % at 6 µM | actives 0.14% (n = 290,000) | AID 1706; in the data active = inhibition above about 12%
SARS 3CLpro inh-2: SARS 3CLpro inhibition, confirmation assay. shares compounds with SARS 3CLpro inh-1. QFRET protease activity assay. inhibition, % at 6 µM. actives 36% (n = 380); in the data active = inhibition above about 13%
BioA inh-2: blocks M. tuberculosis BioA aminotransferase; shares compounds with BioA inh-1; purified BioA enzyme, plate reader, dose response; max activity, %; 310 tested, under 10 active; AID 651679;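 also: top concentration of the dilution series was 10 µM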
Target sequence (P9WQ81 whole entry, looked up): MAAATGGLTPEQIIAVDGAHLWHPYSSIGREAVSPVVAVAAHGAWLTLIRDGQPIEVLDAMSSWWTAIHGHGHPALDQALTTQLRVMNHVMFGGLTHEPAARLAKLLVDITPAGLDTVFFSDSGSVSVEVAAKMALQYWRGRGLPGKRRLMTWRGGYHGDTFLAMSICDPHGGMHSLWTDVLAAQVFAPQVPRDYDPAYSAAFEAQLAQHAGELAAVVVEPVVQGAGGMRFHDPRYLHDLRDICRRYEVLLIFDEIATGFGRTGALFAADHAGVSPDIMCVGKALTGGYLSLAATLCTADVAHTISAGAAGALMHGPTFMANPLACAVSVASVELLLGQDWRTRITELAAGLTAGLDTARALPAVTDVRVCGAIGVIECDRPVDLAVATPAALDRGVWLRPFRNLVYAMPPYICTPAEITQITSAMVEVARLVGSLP
HepG2 tox 2: cytotoxicity in HepG2 cells; shares compounds with BioA inh-1; plate reader; max activity, %; 310 tested, under 10 active; AID 651898
NIH3T3 tox 5: cytotoxicity in NIH3T3 cells | shares compounds with BioA inh-1 | plate reader | activity change, negative = cytotoxicity, % at 26 µM | 310 tested, under 10 active | AID 651900
Active calls of the source: *; i = inactive; . = not tested or not shown; [ ] = dose if it differs, or a comment. Unless noted, no rule for the calls is given here.

SMILES	MazF activator	PfHsp40 yeast	BioA inh-1	Y pestis TopoI	BJeLR viability	SARS 3CLpro inh-1	BioA inh-2	HepG2 tox 2	NIH3T3 tox 5	others
O=C(Nc1ccc(Cl)c(Cl)c1)Nc1ccc(N2CCCC2)c(S(=O)(=O)Nc2ccccc2Cl)c1	14	0	.	-8	0	6	.	.	.
CO[C@@H]1CN(C)C(=O)c2cc(NC(=O)C3CC3)ccc2OC[C@@H](C)N(C(=O)c2ccccc2)C[C@H]1C	.	.	0	.	.	.	.	.	.
COc1ccc(CCNC(=O)C2CC2)cc1	6	2	.	3	3	.	.	.	.
C[C@H]1CCCCO[C@H](CN(C)Cc2ccccc2)[C@@H](C)CN([C@@H](C)CO)C(=O)c2cc(N(C)C)ccc2O1	.	.	-1	.	.	.	.	.	.
CC(C)NC(=O)N(C)C[C@H]1Oc2ccc(NC(=O)CCCCCC(=O)Nc3ccccc3N)cc2C(=O)N([C@H](C)CO)C[C@H]1C	.	.	-4	.	.	.	.	.	.
Cc1ccc2c(c1)c1c(n2CC(O)CN2CCCCCC2)CCCC1 (stereo not drawn)	8	0	0	7	0	20*	.	.	.	SARS 3CLpro inh-2=0
CNC[C@@H]1OCCCC[C@H](C)Oc2ccc(NC(=O)Nc3ccc(F)cc3)cc2C(=O)N([C@H](C)CO)C[C@@H]1C	.	.	-1	.	.	.	.	.	.
Cc1cccc(NS(=O)(=O)c2nnc(NC(=O)c3cccc(C)c3)s2)c1	1	0	-1	7	-1	12*	.	.	.	SARS 3CLpro inh-2=6
COc1ccccc1-c1cc(C(F)(F)F)nc(S(=O)(=O)CCCC(=O)O)n1	-5	2	60*	-9	4	0	-8	-3	-8
CC(NC(=O)c1cn(C)c2ccc(S(=O)(=O)N3CCCC3)cc2c1=O)c1ccc2c(c1)OCCO2 (stereo not drawn)	4	42*	-2	9	-8	0	.	.	.
C[C@@H]1CN([C@@H](C)CO)C(=O)Cc2cc(NC(=O)Cn3cnnn3)ccc2O[C@H]1CN(C)Cc1ccc2c(c1)OCO2	.	.	56*	.	.	.	-6	i	-5
CS(=O)(=O)c1ccc(S(=O)CC(=O)Oc2ccc(Cl)cc2)c([N+](=O)[O-])c1 (stereo not drawn)	-16	.	.	.	-23	3	.	.	.
COc1ccc(C(=O)Nc2ccc(Cn3ccnc3)cc2)cc1OC	7	0	44*	-5	-14	-2	-3	19	3
COc1ccc(S(=O)(=O)N(C)C[C@@H]2Oc3ccc(NC(=O)C4CCCCC4)cc3C(=O)N([C@H](C)CO)C[C@H]2C)cc1	.	.	0	.	.	.	.	.	.
Cc1ccc(C(=O)n2cnc3ccccc32)cc1C	-6	1	-2	-9	-4	19*	.	.	.	SARS 3CLpro inh-2=26*
Cc1ccc(NC(=O)CSc2nnc(NC(=O)CN3CCOCC3)s2)cc1	-3	1	-2	8	-5	-5	.	.	.
CCC(=O)N1CC[C@@H]2[C@H]1c1cc(-c3cccc(F)c3)ccc1N(C)[C@@H]2CO	.	.	90*	.	.	.	-4	i	-7[23.5 µM]
CCNC(=O)Nc1ccc2c(c1)C(=O)N(C)[C@H]1CC[C@@H](CC(=O)NCC3CC3)O[C@@H]1CO2	.	.	0	.	.	.	.	.	.
CCCN1CCN(C(=O)C2CCN(c3nnc(C)c4c(C)n(-c5ccc(C)cc5)nc34)CC2)CC1	5	-1	41*	28	6	4	-5	17	-9
O=C(Nc1ccccc1)NN(C(=O)CCl)c1ccccc1	10	0	0	6	3	32*	.	.	.	SARS 3CLpro inh-2=36*
O=C1C(=O)N(CCCc2ccccc2)c2ccccc21	8	-1	0	6	-3	19*	.	.	.	SARS 3CLpro inh-2=22*
O=C(C[C@@H]1C[C@H]2c3cc(NC(=O)c4cccnc4)ccc3O[C@H]2[C@@H](CO)O1)NCc1cc(F)ccc1F	.	.	41*	.	.	.	6	i	1[23.5 µM]
CCCC(=O)Nc1cccc(NC(=O)c2ccc(C)c([N+](=O)[O-])c2)c1	2	-1	44*	-10	-2	3	-6	-15	-2
COc1ccc(C(=O)n2c(SC)nc3cc4c(cc32)OCCO4)cc1	1	2	0	-9	3	12*	.	.	.	SARS 3CLpro inh-2=92*
COc1cc2c3cc1Oc1cc(ccc1O)C[C@@H]1c4c(cc(OC)c(O)c4Oc4cccc(c4)C[C@@H]3N(C)CC2)CC[N+]1(C)C	10	0	51*	0	.	.	-7	15	2
SMILES	MazF activator	PfHsp40 yeast	BioA inh-1	Y pestis TopoI	BJeLR viability	SARS 3CLpro inh-1	BioA inh-2	HepG2 tox 2	NIH3T3 tox 5	others
Cc1cc(C)n2nc(C(=O)Nc3cccnc3)nc2n1	7	-1	65*	-2	-2	-2	-7	-12	3
Cc1ccc(-c2nnc(N3CCN(C(=O)CSc4ncn[nH]4)CC3)c3ccccc23)cc1	0	-1	52*	23	.	5	-8	6	-1
COc1ccc(-c2ccc3c(c2)C2CC3CCN2)cc1 (stereo not drawn)	8	0	86*	1	.	.	-9	-16	-8
CC(=O)Nc1ccc2c(c1)C(=O)N(C)[C@H]1CC[C@@H](CC(=O)NCc3ccccc3Cl)O[C@H]1CO2	.	.	9	.	.	.	.	.	.
CC(C)C(c1nnnn1Cc1ccco1)N1CCN(C2CCCC2)CC1 (stereo not drawn)	-2	-1	1	4	12	2	.	.	.
CN1CCN(C(=O)C[C@H]2CC[C@@H]3[C@@H](COc4ccc(NC(=O)C5CCCCC5)cc4C(=O)N3C)O2)CC1	.	.	-2	.	.	.	.	.	.
C[C@H](CO)N1C[C@H](C)[C@H](CN(C)C(=O)Nc2ccccc2)Oc2ccc(NC(=O)Nc3ccc4c(c3)OCO4)cc2C1=O	.	.	0	.	.	.	.	.	.
CCOCCCNC(=O)CSc1nc2nc(C)c(Cc3ccccc3)c(C)n2n1	0	-2	76*	0	-6	2	-8	12	-10
CN1c2ccc(-c3cccc(F)c3)cc2[C@H]2[C@H](CCN2C(=O)C2CCOCC2)[C@H]1CO	.	.	76*	.	.	.	-3	i	-1
C[C@@H]1CN([C@H](C)CO)C(=O)c2cccc(NS(=O)(=O)c3ccc(Cl)cc3)c2O[C@@H]1CN(C)S(=O)(=O)c1cccs1	.	.	-1	.	.	.	.	.	.
NS(=O)(=O)c1ccc(Nc2ccc([N+](=O)[O-])c3nonc23)cc1	-8	0	2	1	17	15*	.	.	.	SARS 3CLpro inh-2=6
CC(=O)c1ccc(N/C=C\C(=O)c2ccc(C)cc2)cc1	-7	-1	.	8	4	4	.	.	.
O=C(CCCN1C(=O)/C(=C\c2ccccc2)SC1=S)N1CCOCC1	6	1	0	27	.	.	.	.	.
O=C(C[C@H]1CC[C@H]2[C@@H](COC[C@H](O)CN2C(=O)Nc2ccc(Cl)cc2)O1)N1CCCCC1	.	.	1	.	.	.	.	.	.
CCC(=O)N1[C@H](CO)[C@@H](c2ccc(-c3ccccc3)cc2)[C@@H]1CN(C)C(C)=O	.	.	4	.	.	.	.	.	.

Screening results deposited in PubChem by several laboratories.
